{"source": "PubChem BioAssay (Tox21)", "note": "Values without a mark were called inactive. Entries that show only a call come without a potency. Calls of active or inactive are those of the source. The call rests on the fitted dose curve; in most records, active means well fitted curve in the direction sought with a large enough effect in the repeat runs; inconclusive means weak or mixed curves; inactive means flat fitted curve, though single readings scatter. Starred links: 1 amine or outer side, 2 acyl side, 3 side chain; linkers in the order of their positions; H or OH if unused. Positions of bridges follow the written chain, without caps; N, C: chain ends. Non-standard residues stand in square brackets, D forms with d. Residues, ends and D or L forms follow the SMILES beside them. Chains are numbered I, II in the order given. Actinocin(9to1) = Cc1c2oc3c(C)ccc(C(=O)[*:1])c3nc-2c(C(=O)[*:2])c(N)c1=O; NMeV = CN[C@H](C(=O)O)C(C)C; Sar = CNCC(=O)O", "data": [{"test": "qHTS assay to test for compound auto fluorescence at 460 nm (blue) in HEK293 cells (AID 720678)", "settings": "blue autofluorescence 405/460 nm; series mostly up to 91.3 µM", "description": "National Center for Advancing Translational Sciences [NCATS]\nNIH Chemical Genomics Center [NCGC]\nU.S. Environmental Protection Agency [EPA]\nNational Institutes of Environmental Health Sciences [NIEHS]\nNational Toxicology Program [NTP]\nU.S. Food and Drug Administration [FDA]\nCompound auto fluorescence often interferes with screening of the compound library against various biological targets and signaling pathways. Some of these compounds may have fluorophoric properties. Such properties may interfere with the assay outputs resulting in false positives and/or negatives. To decrease such complications and ensure the compound activities are relevant in terms of biological response, the Tox21 10K compound library was screened for auto fluorescence.\nFrom the fluorophores used as reporter signals in our screening assays, the auto fluorescence equivalencies of compounds against three fluorophores have been evaluated: Triamterene, Fluorescein and Rose Bengal sodium for blue, green and red fluorescence, respectively. The fluorescence intensities were measured using Excitation/Emission wavelengths at 405/460nm, 485/535nm and 540/590nm for blue, green and red labels, respectively. This assay includes the blue fluorescence data.\nTox21 Assay Protocol Summary:\n2,000 HEK293 cells in 5 uL of culture medium containing 10% dialyzed FBS per well were dispensed into black wall/clear bottom 1536-well plates using a Multidrop Combi Dispenser (Thermo Scientific). The assay plates were incubated for 4-5 hr at 37C to allow cell attachment to the well bottom, followed by the transfer of 23 nL compound or DMSO vehicle by a pintool work station (Kalypsys, San Diego, CA). After the assay plates were incubated overnight at 37C and 5% CO2, fluorescence intensities in the assay plates were measured by an Envision (PerkinElmer, Shelton, CT) plate reader using three labels for measuring blue, green and red fluorescence at […] 460, 535 and 590nm respectively.", "values": [{"smiles": "CC(C)(C)c1cc(C(C)(C)C)c(O)c(C(C)(C)C)c1", "Potency": "inactive"}, {"smiles": "Cc1cc(Cc2cc(C)cc(C(C)(C)C)c2O)c(O)c(C(C)(C)C)c1", "Potency": "inactive"}, {"smiles": "OCCOCCN1CCN(C(c2ccccc2)c2ccc(Cl)cc2)CC1", "note": "(stereo not given)", "Potency": "inactive"}, {"smiles": "C=C(C)C(=O)O", "Potency": "inactive"}, {"smiles": "CCOc1ccc2c(c1)C(C)=CC(C)(C)N2", "Potency": "inactive"}, {"smiles": "Oc1c(Cl)cc(Cl)cc1Sc1cc(Cl)cc(Cl)c1O", "Potency": "inactive"}, {"smiles": "CCC[C@H](N[C@@H](C)C(=O)N1[C@H](C(=O)O)C[C@@H]2CCCC[C@@H]21)C(=O)OCC", "Potency": "inactive"}, {"smiles": "Cc1c2oc3c(C)ccc(C(=O)N[C@@H]4C(=O)N[C@H](C(C)C)C(=O)N5CCC[C@H]5C(=O)N(C)CC(=O)N(C)[C@@H](C(C)C)C(=O)O[C@@H]4C)c3nc-2c(C(=O)N[C@@H]2C(=O)N[C@H](C(C)C)C(=O)N3CCC[C@H]3C(=O)N(C)CC(=O)N(C)[C@@H](C(C)C)C(=O)O[C@@H]2C)c(N)c1=O", "note": "(I: T[dV]P[Sar][NMeV] / II: T[dV]P[Sar][NMeV]; ester I:1-I:C, II:1-II:C; linker I:N-II:N via Actinocin(9to1))", "Potency": "inactive"}, {"smiles": "CCCOC(=O)c1cc(O)c(O)c(O)c1", "Potency": "inactive"}, {"smiles": "Cc1ccc(S(=O)(=O)Oc2ccc(N=Nc3ccc(-c4ccc(N=Nc5c(O)ccc6cc(S(=O)(=O)O)cc(S(=O)(=O)O)c56)c(C)c4)cc3C)cc2)cc1", "Potency": "inactive"}, {"smiles": "CC(N)=O", "Potency": "inactive"}, {"smiles": "CC1COc2c(N3CCN(C)CC3)c(F)cc3c(=O)c(C(=O)O)cn1c23", "note": "(stereo not given)", "Potency": "inactive"}, {"smiles": "CCCCCCC(O)CCCCCCCCCCC(=O)O", "note": "(stereo not given)", "Potency": "inactive"}, {"smiles": "c1ccc2c(c1)CCCC2C1=NCCN1", "note": "(stereo not given)", "Potency": "inactive"}, {"smiles": "O=C(Oc1ccccc1)c1ccccc1O", "Potency": "inactive"}, {"smiles": "c1cc(C(c2ccc(OCC3CO3)cc2)C(c2ccc(OCC3CO3)cc2)c2ccc(OCC3CO3)cc2)ccc1OCC1CO1", "note": "(stereo not given)", "Potency": "inactive"}, {"smiles": "O=C1OC2(c3ccc(O)cc3Oc3cc(O)ccc32)c2ccccc21", "Potency": "inactive"}, {"smiles": "Cc1c(O)cccc1C(=O)N[C@@H](CSc1ccccc1)[C@H](O)CN1C[C@H]2CCCC[C@H]2C[C@H]1C(=O)NC(C)(C)C", "Potency": "inactive"}, {"smiles": "O", "Potency": "inactive"}, {"smiles": "OCC(CO)N[C@H]1C[C@](O)(CO)[C@@H](O)[C@H](O)[C@H]1O", "Potency": "inactive"}, {"smiles": "N[C@@H]1CONC1=O", "Potency": "inactive"}, {"smiles": "CN1C(=O)c2ccc([N+](=O)[O-])cc2C1=O", "Potency": "inactive"}, {"smiles": "CCC(=O)/C=C/C1C(C)=CCCC1(C)C", "note": "(stereo not given)", "Potency": "inactive"}, {"smiles": "NC(=Nc1ccccc1)Nc1ccccc1", "Potency": "inactive"}, {"smiles": "O=C(O[C@@H]1Cc2c(O)cc(O)cc2O[C@@H]1c1cc(O)c(O)c(O)c1)c1cc(O)c(O)c(O)c1", "Potency": "inactive"}, {"smiles": "O=C(O)CCc1ccccc1", "Potency": "inactive"}, {"smiles": "Cc1cccc(O)c1C", "Potency": "inactive"}, {"smiles": "O=C(O)c1cccc(C(=O)O)c1", "Potency": "inactive"}, {"smiles": "CCC(CO)(CO)COCC(CC)(CO)CO", "Potency": "inactive"}, {"smiles": "CCC(C)(Oc1ccc(C2(c3ccc(OC(C)(CC)C(=O)O)cc3)CCCCC2)cc1)C(=O)O", "note": "(stereo not given)", "Potency": "inactive"}, {"smiles": "CCCCCCCCCCCCCC[P+](CCCC)(CCCC)CCCC", "Potency": "inactive"}, {"smiles": "CC(C)(C)NC(=O)[C@@H]1CN(Cc2cccnc2)CCN1C[C@@H](O)C[C@@H](Cc1ccccc1)C(=O)N[C@H]1c2ccccc2C[C@H]1O", "Potency": "inactive"}, {"smiles": "CCCCCCCCCCCCCCCCCl", "fluorescence, % of triamterene": "0.0135% [at 18.6 µM]"}, {"smiles": "CN(C)c1ccc2nc3ccc(=[N+](C)C)cc-3sc2c1", "Potency": "inactive"}, {"smiles": "Nc1ccc(O)cc1", "Potency": "inactive"}, {"smiles": "c1cnc2cc3c(cc2n1)C1CNCC3C1", "Potency": "inactive"}, {"smiles": "CC[C@@H](N)CO", "Potency": "inactive"}, {"smiles": "COc1ccc(Cc2cnc(N)nc2N)cc1OC", "Potency": "inactive"}, {"smiles": "COC(=O)/C=C/c1ccccc1", "Potency": "inactive"}, {"smiles": "O=Cc1ccc(Cl)cc1", "Potency": "inactive"}]}]}
